Data on 62 compounds can be found in PubChem BioAssay AID1626 (SRMLSC, 2009).

About 2,000 (0.91%) of roughly 220,000 compounds were called active. Inconclusive results (about 2%) are left out. Not all results are given here. Entries with a potency or affinity are not part of this list. Unmarked numbers belong to inactive results. No stated cut-off is given here; in the data, inconclusive means inhibition above about 80% without an active follow-up result; inactive means below that; test concentration not stated here.

Broadly, the inhibition is the change of the read-out against control, counted positive when it falls.

This test is described as follows: M. tuberculosis H37Rv growth inhibitors, H37Rv strain (AID 1626).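 Further: bacteria incubated seven days before Alamar blue readout; 0% = bacteria only wells and 100% = bacteria with antibiotic wells.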 The note with it: hits give high values, concentration not given here.
For `CCc1cc2c(SCC(=O)N(CC)c3c(N)n(Cc4ccccc4)c(=O)[nH]c3=O)ncnc2s1`, the inhibition is 5.81%.
For `Clc1ccc(-c2csc(N/N=C/c3ccc4c(c3)OCO4)n2)cc1`, the inhibition was 48.7%.
The same measure for `CCNC(=O)Nc1nc2ccccc2s1`: 4.21%; for `Cc1cccc(Cl)c1OCCCCn1ccnc1`: 3.12%.
With `Cc1ccc(OCCCCn2ccnc2)c(Cl)c1`, the inhibition is 56.8%.
Under `Cc1cc(OCCCCn2ccnc2)cc(C)c1Cl` stands 51.5%; under `Cc1cc(OCCCn2ccnc2)cc(C)c1Cl`, 16.8%; under `O=C(CCN1C(=O)c2ccccc2C1=O)Nc1ccc(S(=O)(=O)N2CCOCC2)cc1`, -4.04%.
Under `Cc1cc(C)cc(OCC(O)CN2C(=O)NC(C)(C)C2=O)c1` (configuration not stated) stands -17.8%; under `FC(F)(F)c1cccc(NC(=S)N2CCN(c3ccccc3)CC2)c1`, -3.11%.
Under `CC(NC(=O)Cn1cc(C(=O)C2CC2)c2ccccc21)c1ccccc1` (configuration not stated) stands 6.54%.
Consider `CC(C)OC(=O)c1cc(C(=O)c2cc(Br)ccc2O)coc1=N`, for which the inhibition is -3.62%.
Under `COC(=O)c1cc(C(=O)c2cc(Cl)ccc2O)coc1=N` stands 3.92%.
For `Nc1nnc(SCC(=O)c2ccc([N+](=O)[O-])cc2)s1`, the inhibition was -6.55%.
Regarding `COc1ccc(S(=O)(=O)N(C)c2ccc(C(N)=O)cc2)cc1`, the inhibition was 3%.
Under `O=C(NCc1ccc2c(c1)OCO2)C1CC(=O)N(C2CCCCCCC2)C1` (configuration not stated) stands 5.14%; under `Cc1ccc(-c2nnc(-n3ncc(C#N)c3N)c3ccccc23)cc1C`, -8.25%; under `COc1ccc2cc(C(=O)C3CCCN(C(=O)/C=C/c4ccccn4)C3)ccc2c1` (configuration not stated), 1.13%.
Turning to `N=c1c2c(-c3ccccc3)c(-c3ccccc3)n(Cc3ccco3)c2ncn1CCO`, the inhibition was 20%.
Under `COc1ccc(-c2oc3ncn(CCN4CCOCC4)c(=N)c3c2-c2ccc(OC)cc2)cc1` stands -3.67%; under `N=c1c2c(-c3ccccc3)c(-c3ccccc3)n(Cc3ccco3)c2ncn1CCCO`, 15.2%.
The same measure for `COc1ccc(C2c3c(ncn(Cc4ccco4)c3=N)Oc3ccc4ccccc4c32)cc1` (configuration not stated): 38.6%; for `CS(=O)(=O)N(CC(=O)Nc1ccccc1C(=O)N1CCCC1)c1cccc([N+](=O)[O-])c1`: 3.06%; for `Cc1csc(Nc2cccc3ccccc23)n1`: 6.85%.
Under `Cc1ccc(C(=O)Nc2ccccc2-c2ccccc2)cc1[N+](=O)[O-]` stands 14.5%.
Consider `COC(=O)CSc1snnc1-c1ccc(F)cc1`, for which the inhibition is -0.55%.
The same measure for `Cc1nn(Cc2c(Cl)cccc2Cl)c(Cl)c1/C=N/NC(=O)c1cccnc1`: -3.52%.
The same measure for `CCc1ccc(NC(=O)C(NS(=O)(=O)c2cccc3nsnc23)c2ccccc2)cc1` (configuration not stated): -4.05%; for `Cc1ccc(NC(=O)c2ccccc2)cc1OC(=O)c1ccccc1`: 6.17%.
The same measure for `Cc1cccc(C(=O)Nc2cccc(OC(=O)c3cccc(C)c3)c2)c1`: 11.6%; for `OCCN1CCN(CC(O)COc2ccc(-c3ccccc3)cc2)CC1` (configuration not stated): 5.51%.
As for `OCCN1CCN(CC(O)COc2ccc(Cl)cc2)CC1` (configuration not stated), the inhibition is 1.07%.
On to `Cc1ccc(CS(=O)(=O)CCC(=O)NCCC2=CCCCC2)cc1`, for which the inhibition is 7.74%.
Under `CCCCc1n[nH]c(=S)n1Cc1ccccc1` stands -1.46%; under `COc1cccc2[nH]c3c(N4CCC5(CC4)OCCO5)ncnc3c12`, 1.2%; under `CC(C)=CCc1cc([C@@H]2COc3c(ccc4c3C=CC(C)(C)O4)C2)c(O)cc1O`, 8.4%.
Under `CC1(C)C=Cc2c(ccc3c2OC[C@@H](c2ccc(O)cc2O)C3)O1` stands 1.16%.
The same measure for `COc1ccc2nc(NC(=O)c3cc(S(=O)(=O)N4CCOCC4)ccc3C)sc2c1`: 14.6%; for `O=C(c1cn(-c2ccccc2)nc1-c1ccccc1)N1CCOCC1`: -8.16%; for `COc1ccccc1/C=N/NC(=S)NCc1ccco1`: -0.41%.
On to `CCOC(=O)C1CCCc2c1[nH]c1c(C(=O)O)cccc21` (configuration not stated), for which the inhibition was -6.94%.
With `CCOC(=O)c1ccc2[nH]c3c(c2c1)CCCC3C(=O)OCC` (configuration not stated), the inhibition was -4.38%.
Under `CCOc1ccc(S(=O)(=O)N/N=C2/CC(c3ccccc3)Oc3ccccc32)cc1` (configuration not stated) stands -11.9%.
`COC(=O)C1C(c2ccccc2)C=CC(c2ccccc2)C1C(=O)O` (configuration not stated): the inhibition is 1.24%.
The same measure for `O=C1C=C(Nc2ccccc2C(=O)O)c2ccccc2C1=O`: 1.72%; for `COC1=C(Nc2ccc(C)cc2)C(=O)c2ccccc2C1=O`: 12.8%.
Under `Cc1ccc(NC2=C(Cl)C(=O)c3ccccc3C2=O)cc1` stands -1.97%.
The same measure for `O=C1C=C(Nc2ccc(O)cc2)C(=O)c2ccccc21`: 5.07%.
Regarding `O=C1C(Nc2ccccc2)=C(N2CCCCC2)C(=O)c2ccccc21`, the inhibition was -1.08%.
In the case of `O=C1C(Cl)=C(Nc2ccccc2)C(=O)c2ccccc21`, the inhibition was -1.42%.
Under `O=C1C(Nc2ccccc2)=C(NS(=O)(=O)c2ccccc2)C(=O)c2ccccc21` stands 8.84%; under `CCCCNC1=CC(=O)C(=O)c2ccccc21`, 1.34%; under `O=C(c1cc(-c2ccc(Cl)cc2)n(-c2ccc(Cl)c(Cl)c2)n1)N1CCOCC1`, -1.31%.
The same measure for `Cc1ccc(OCC(=O)Nc2cccc3nsnc23)c(C)c1`: 7.75%; for `COCOc1ccc(C=O)cc1OCOC`: -3.9%.
Under `COc1cc(Cl)c(C)cc1NC(=O)c1ccc(S(C)(=O)=O)cc1` stands 3.38%.
Consider `CCOc1cc(C=O)ccc1OS(=O)(=O)c1ccc(NC(C)=O)cc1`, for which the inhibition is 5.36%.
The same measure for `COc1ccc(CN2C(=O)c3oc4ccccc4c(=O)c3C2c2ccc(O)c(OC)c2)cc1` (configuration not stated): -7.03%; for `Cc1onc(-c2cccc(Cl)c2Cl)c1C(=O)O/N=C(\N)c1ccc([N+](=O)[O-])o1`: 67%; for `O=c1nc(NCc2ccco2)sc2ncccc12`: -7.68%.
The same measure for `Cc1ccc2c(c1)C(=O)N(CCCCO)C2=O`: -0.27%; for `O=C1c2ccc(Oc3ccc4c(c3)C(=O)N(CCCCO)C4=O)cc2C(=O)N1CCCCO`: -9.34%.
